# Compounds with a hit are over-represented: about 4% of the library has one in this group of screens.
# Beta cell apopt – inhibitors of cytokine-induced beta cell apoptosis, primary screen, luminescence | 300,000 tested, 0.8% active | AID 435005, 2010 | protection from apoptosis, % (no concentration beside the values) | INS-1E cytokine-induced death, ATP luminescence, 48 h; percent of positive-control rescue, neutral wells zero;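 active = Every replicate reaches about 75%, or at least half do and their mean reaches it too, limit read from the data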;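 also: 0% = cytokine-treated negative control wells and 100% = positive control rescue; higher means more ATP so stronger rescue from cytokine killing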
# CSC inhib – cancer stem cell viability inhibitors, primary screen, luminescence. inhibition, % at 7.5 µM. 300,000 tested, 1.1% active. cancer stem cell-like cells viability; in the data active = inhibition above about 75%; tested in HMLE shEcad cells
# PAX8 reporter – inhibitors of PAX8-driven TPO luciferase reporter, primary screen, RMG-I cells, single concentration | 360,000 tested, 1.2% active | inhibition, % at 12.6 µM | AID 652154, 2013 | SteadyGlo, 24 h;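 active = mean replicate inhibition at least 60% with every replicate also reaching 60%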;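 also: luciferase light reporting Pax8 driven TPO promoter activity; plate controls were median of neutral control wells for no effect and mitoxantrone controls for full effect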
# Shn3 inh set2 – reduction of Shn3 3'UTR firefly luciferase signal, primary screen, Schnurri-3 inhibitor project, cell-based, Clone20 osteoblasts, set 2 | inhibition, % at 12.5 µM | AID 588674, 2011 | Clone20 osteoblast Shn3 3'UTR firefly luciferase, 24 h | 360,000 tested, 0.52% active;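 active = mean inhibition of at least 75% with every replicate also reaching 75%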;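 also: 0% = median of neutral control wells and 100% = pilot-screen positive control compound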
# Gli-Sufu block – Gli-Sufu pathway antagonists, primary screen, luciferase luminescence, Sufu-KO-LIGHT cells, uHTS; Sufu-KO-LIGHT fibroblasts, Gli luciferase reporter luminescence; inhibition, % at 5 µM; 340,000 tested, 0.74% active;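 active = inhibition above about 55%, limit read from the data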;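 also: 0% = DMSO-treated cells and 100% = wells with medium but no cells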
# Mdm2-MdmX inh – inhibitors of human Mdm2-MdmX association, primary screen, cell-based, luminescence, split luciferase, SaOS-2, uHTS; Protein Mdm4 (Homo sapiens) + E3 ubiquitin-protein ligase Mdm2 (Homo sapiens), …; SaOS-2 split-luciferase Mdm2/MdmX complementation; inhibition, % at 8 µM; 330,000 tested, 3% active; AID 485346, 2010;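 active = inhibition of at least 50% at 8 µM in the primary screen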
# The depositor's hits bear a star; / = no result given; ! = a repeat was not active.
SMILES,Beta cell apopt,CSC inhib,PAX8 reporter,Shn3 inh set2,Gli-Sufu block,Mdm2-MdmX inh
CC(=O)c1ccc(N2CCN(S(=O)(=O)c3ccc4c(c3)CC(C)N4C(=O)C3CC3)CC2)cc1 (stereo not drawn),/,12,20,88*,67*,14
CO[C@@H]1CN(C)C(=O)c2ccc(NC(=O)C3CCOCC3)cc2OC[C@@H](C)N(CC2CC2)C[C@@H]1C,/,/,-1,/,/,/
C[C@H]1CCCCO[C@H](CN(C)Cc2ccc(C(=O)O)cc2)[C@@H](C)CN([C@@H](C)CO)C(=O)c2cc(NC(=O)Nc3ccccc3)ccc2O1,/,/,-35,/,/,/
Cn1cnc([N+](=O)[O-])c1Sc1ncnc2nc[nH]c12,3,85*,18,14,-3,20
CN(C)C(=O)c1cccc(-c2ccc([C@H]3[C@@H](CO)N4C(=O)CN(C(=O)Cc5ccccc5)C[C@@H]34)cc2)c1,/,/,1,/,/,/
Cc1nn(-c2ccccc2)c(C)c1/C=N/NC(=O)c1cc(C2CC2)[nH]n1,3,-8,/,4,-2,-4
CCCCCCCCN1C(=O)[C@@H](CC(=O)N2CCN(C(=O)c3ccco3)CC2)C[C@@]2(C(=O)OC)C1=C[C@H](C(C)(C)C)O[C@@H]2C,/,/,84*,/,/,/
O=[N+]([O-])c1cc(C(F)(F)F)ccc1NCCCCNS(=O)(=O)c1ccc(Cl)cc1,88*,/,43,52,18,23
O=C(N[C@H]1C=C[C@H](CC(=O)N2CCN(c3ccccc3)CC2)O[C@@H]1CO)c1ccccc1,/,/,7,/,/,/
CCC(=S)/C=C1\Sc2ccccc2N1CCCS(=O)(=O)O,/,-11,-20,5,-1,-21
COc1ccccc1-c1c(C)c(C)nc(N)c1C#N,-5,/,-6,27,3,21
COc1ccc(C#Cc2c(-c3ccc(OC)cc3)oc3ccc(-c4ccc(OC)cc4)cc23)cc1,-2,-12,-5,1,-5,-10
Cc1nn(CCO)c2nc(-c3cccs3)cc(C(F)(F)F)c12,-4,-1,161*,-25,-3,17
CC(=O)N1[C@@H]2Cn3c(ccc(-c4ccccc4)c3=O)[C@H]1[C@@H](C(=O)N1CCN(C)CC1)[C@@H]2CO,/,/,3,/,/,/
O=C(Nc1cccc(F)c1)N1C[C@@H]2N[C@H](C1)C2c1ccc(-c2ccc(F)cc2)cc1 (stereo partly drawn),/,/,86*!,/,/,/
CN1c2ccc(C3=CCCCC3)cc2[C@H]2[C@H](CCN2C(=O)C2CCC2)[C@@H]1CO,/,/,69*,/,/,/
COc1ccc([Si](C)(C)[C@@H]2[C@@H](CCO)O[C@]3(C(=O)N(Cc4ccccc4)c4ccc(N5C(=O)c6cccc7cccc5c67)cc43)[C@H]2C)cc1,/,/,88*,/,/,/
CC(=NNc1nc2ccccc2s1)c1ncccn1,/,/,56,83,-52,/
O=C(Cc1ccc(Cl)cc1)N/N=C/c1ccc(O)c(O)c1,/,/,16,-2,/,/
CCCCNS(=O)(=O)c1ccc2nc(-c3cccnc3)cc(C(=O)NCCCN(CC)CC)c2c1,-6,-11,/,/,/,-9
Cc1cc(C)c(NS(=O)(=O)c2ccc(NC(=O)c3cccs3)cc2)c(C)c1,-5,18,10,3,-4,21
Cc1ccc(S(=O)(=O)N2CCC(C(=O)Nc3ccc(S(=O)(=O)N4CCCC4)cc3)CC2)cc1C,7,6,67*,22,10,17
C[C@@H]1CN([C@@H](C)CO)C(=O)c2cccc(NC(=O)c3ccncc3)c2O[C@@H]1CN(C)C(=O)NC1CCCCC1,/,/,6,/,/,/
C[C@@H]1CN([C@H](C)CO)C(=O)c2c(c3ccccc3n2C)-c2ccccc2CO[C@H]1CN(C)Cc1ccc(Oc2ccccc2)cc1,/,/,85*,3,/,/

# Source: PubChem BioAssay (several laboratories)
